# Assays:
# Assay in all cases: DAPPL (digital affinity profiling via proximity ligation, sequencing); 10 mM Tris-HCl pH 7.5, 50 mM NaCl, 1 mM DTT, 4% glycerol, room temperature, 30 min; GST-TFs on glutathione beads, 16-mer random dsDNA library, 0.1% formaldehyde crosslink after washing; high values mean tight binding
# [1] = biological target: T1, FLI1 (Homo sapiens, UniProt Q01543 1-452); conditions: protein: recombinant; tags: N-terminal GST; dsDNA, one strand shown
# T1 sequence: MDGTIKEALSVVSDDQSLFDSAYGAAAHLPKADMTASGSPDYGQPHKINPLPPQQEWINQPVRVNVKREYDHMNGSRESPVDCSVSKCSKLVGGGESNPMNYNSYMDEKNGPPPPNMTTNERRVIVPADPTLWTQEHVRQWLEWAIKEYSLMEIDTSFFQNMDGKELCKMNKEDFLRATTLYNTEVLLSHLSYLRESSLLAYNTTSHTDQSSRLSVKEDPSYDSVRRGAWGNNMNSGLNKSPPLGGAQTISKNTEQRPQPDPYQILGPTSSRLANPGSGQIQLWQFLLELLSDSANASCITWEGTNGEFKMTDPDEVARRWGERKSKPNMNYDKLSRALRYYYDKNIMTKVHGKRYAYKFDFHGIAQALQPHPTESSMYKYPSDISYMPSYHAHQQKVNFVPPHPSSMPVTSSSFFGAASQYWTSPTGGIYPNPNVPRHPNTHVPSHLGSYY
# How it was run: (§1)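 A tag-only sample was pooled with DNA-barcoded human transcription factors that had been expressed in yeast as GST fusions and captured on glutathione beads. The pools were incubated for 30 min at room temperature with 200 nmole of a random double-stranded 16-mer DNA library in Tris/NaCl/DTT/glycerol buffer, then washed, crosslinked with 0.1% formaldehyde, proximity-ligated (BsaI/T4 ligase, 1 h, 37 °C), PCR-amplified and sequenced on an Illumina NextSeq500. Binding signal is each hexamer's read frequency for a factor divided by its frequency for the tag-only sample.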
# [2] = biological target: T2, ELK1 (Homo sapiens, UniProt P19419 1-428); conditions: protein: recombinant; tags: N-terminal GST; dsDNA, one strand shown
# T2 sequence: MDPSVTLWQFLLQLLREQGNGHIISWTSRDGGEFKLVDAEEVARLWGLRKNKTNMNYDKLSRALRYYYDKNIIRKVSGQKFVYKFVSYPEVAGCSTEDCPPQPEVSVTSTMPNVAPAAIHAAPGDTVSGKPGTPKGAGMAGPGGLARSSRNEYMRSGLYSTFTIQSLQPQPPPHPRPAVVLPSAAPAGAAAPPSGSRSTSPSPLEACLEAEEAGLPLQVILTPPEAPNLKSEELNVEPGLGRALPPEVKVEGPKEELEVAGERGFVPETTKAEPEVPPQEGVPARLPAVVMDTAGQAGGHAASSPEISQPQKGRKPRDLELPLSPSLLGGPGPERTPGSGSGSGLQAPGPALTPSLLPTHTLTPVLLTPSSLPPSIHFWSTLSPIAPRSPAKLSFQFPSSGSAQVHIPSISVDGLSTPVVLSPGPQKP
# How it was run: as §1
# [3] = biological target: T3, GABPA (Homo sapiens, UniProt Q06546 1-454); conditions: protein: recombinant; tags: N-terminal GST; dsDNA, one strand shown
# T3 sequence: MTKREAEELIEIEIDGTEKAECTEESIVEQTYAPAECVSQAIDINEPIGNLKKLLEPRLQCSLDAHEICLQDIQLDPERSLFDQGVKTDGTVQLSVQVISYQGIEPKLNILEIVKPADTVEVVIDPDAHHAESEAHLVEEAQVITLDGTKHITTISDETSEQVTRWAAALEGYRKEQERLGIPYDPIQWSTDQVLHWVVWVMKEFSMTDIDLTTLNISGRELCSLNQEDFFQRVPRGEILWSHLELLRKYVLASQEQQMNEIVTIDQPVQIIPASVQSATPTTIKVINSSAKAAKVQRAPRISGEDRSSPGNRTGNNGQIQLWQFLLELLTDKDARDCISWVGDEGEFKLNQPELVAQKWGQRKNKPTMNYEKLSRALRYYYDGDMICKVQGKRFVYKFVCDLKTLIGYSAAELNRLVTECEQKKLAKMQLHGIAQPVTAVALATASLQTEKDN
# How it was run: as §1
# [4] = biological target: T4, ERG (Homo sapiens, UniProt P11308 1-479); conditions: protein: recombinant; tags: N-terminal GST; dsDNA, one strand shown
# T4 sequence: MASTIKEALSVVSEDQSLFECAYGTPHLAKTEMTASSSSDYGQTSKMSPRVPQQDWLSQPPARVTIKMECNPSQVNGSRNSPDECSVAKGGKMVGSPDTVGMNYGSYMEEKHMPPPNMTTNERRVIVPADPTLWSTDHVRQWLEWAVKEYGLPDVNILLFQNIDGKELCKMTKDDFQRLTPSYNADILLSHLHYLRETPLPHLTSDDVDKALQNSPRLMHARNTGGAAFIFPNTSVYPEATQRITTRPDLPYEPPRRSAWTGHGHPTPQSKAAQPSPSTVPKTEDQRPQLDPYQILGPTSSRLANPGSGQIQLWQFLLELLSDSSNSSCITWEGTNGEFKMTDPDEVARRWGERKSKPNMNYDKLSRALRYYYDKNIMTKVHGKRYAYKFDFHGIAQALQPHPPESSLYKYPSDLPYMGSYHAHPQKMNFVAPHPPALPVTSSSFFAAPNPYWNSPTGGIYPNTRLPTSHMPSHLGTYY
# How it was run: as §1
# [5] = biological target: ELF1 (Homo sapiens, UniProt P32519 1-619); conditions: protein: recombinant; tags: N-terminal GST; dsDNA, one strand shown
# ELF1, sequence (P32519 whole entry): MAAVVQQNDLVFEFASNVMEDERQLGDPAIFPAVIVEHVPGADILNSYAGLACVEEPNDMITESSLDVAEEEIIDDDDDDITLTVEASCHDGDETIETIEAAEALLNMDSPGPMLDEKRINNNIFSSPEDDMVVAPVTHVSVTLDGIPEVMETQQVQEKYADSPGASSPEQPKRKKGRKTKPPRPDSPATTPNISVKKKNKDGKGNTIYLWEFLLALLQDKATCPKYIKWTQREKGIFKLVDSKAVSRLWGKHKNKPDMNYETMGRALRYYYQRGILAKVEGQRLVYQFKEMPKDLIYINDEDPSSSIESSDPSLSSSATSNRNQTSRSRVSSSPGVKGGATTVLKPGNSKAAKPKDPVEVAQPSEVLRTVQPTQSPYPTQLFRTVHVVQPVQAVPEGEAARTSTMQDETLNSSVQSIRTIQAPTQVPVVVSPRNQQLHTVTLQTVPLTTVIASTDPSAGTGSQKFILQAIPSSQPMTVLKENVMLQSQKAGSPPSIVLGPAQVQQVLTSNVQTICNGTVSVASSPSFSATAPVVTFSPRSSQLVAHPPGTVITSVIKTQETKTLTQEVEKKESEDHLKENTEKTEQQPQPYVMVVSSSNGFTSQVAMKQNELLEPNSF
# How it was run: as §1
# [6] = biological target: T5, EHF (Homo sapiens, UniProt Q9NZC4 1-300); conditions: protein: recombinant; tags: N-terminal GST; dsDNA, one strand shown
# T5 sequence: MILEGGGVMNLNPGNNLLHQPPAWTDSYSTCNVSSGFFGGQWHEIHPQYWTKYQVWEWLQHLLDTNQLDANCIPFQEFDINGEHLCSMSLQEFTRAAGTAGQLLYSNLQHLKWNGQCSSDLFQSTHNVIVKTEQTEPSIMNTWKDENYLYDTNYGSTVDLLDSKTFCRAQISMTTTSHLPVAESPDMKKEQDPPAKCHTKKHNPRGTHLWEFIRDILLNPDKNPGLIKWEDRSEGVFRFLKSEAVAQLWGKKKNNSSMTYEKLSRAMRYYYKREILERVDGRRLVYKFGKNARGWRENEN
# How it was run: as §1
# [7] = biological target: SPI1 (Homo sapiens, UniProt P17947 1-270); conditions: protein: recombinant; tags: N-terminal GST; dsDNA, one strand shown
# How it was run: as §1
# [8] = biological target: SPIB (Homo sapiens, UniProt Q01892 1-262); conditions: protein: recombinant; tags: N-terminal GST; dsDNA, one strand shown
# SPIB, sequence (Q01892 whole entry): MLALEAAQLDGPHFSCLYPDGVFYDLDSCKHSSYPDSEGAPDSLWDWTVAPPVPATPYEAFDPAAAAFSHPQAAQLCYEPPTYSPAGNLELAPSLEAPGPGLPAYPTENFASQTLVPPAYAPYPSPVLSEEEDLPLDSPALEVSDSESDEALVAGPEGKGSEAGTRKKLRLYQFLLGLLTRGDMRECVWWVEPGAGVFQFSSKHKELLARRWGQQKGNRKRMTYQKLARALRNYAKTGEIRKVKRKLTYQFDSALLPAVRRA
# How it was run: as §1
# [9] = biological target: T6, ELK3 (Homo sapiens, UniProt P41970 1-407); conditions: protein: recombinant; tags: N-terminal GST; dsDNA, one strand shown
# T6 sequence: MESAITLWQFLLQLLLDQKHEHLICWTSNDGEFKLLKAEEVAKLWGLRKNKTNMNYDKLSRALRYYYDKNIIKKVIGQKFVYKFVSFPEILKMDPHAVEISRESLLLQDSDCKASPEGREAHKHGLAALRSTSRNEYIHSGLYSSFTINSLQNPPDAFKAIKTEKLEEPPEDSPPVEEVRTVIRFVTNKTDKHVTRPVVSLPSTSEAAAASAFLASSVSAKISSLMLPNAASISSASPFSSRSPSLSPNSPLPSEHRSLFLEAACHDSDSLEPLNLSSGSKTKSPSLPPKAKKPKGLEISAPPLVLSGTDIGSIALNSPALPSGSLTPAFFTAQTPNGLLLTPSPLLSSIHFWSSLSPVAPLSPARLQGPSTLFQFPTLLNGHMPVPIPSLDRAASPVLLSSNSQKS
# How it was run: as §1
# [10] = biological target: T7, FEV (Homo sapiens, UniProt Q99581 1-238); conditions: protein: recombinant; tags: N-terminal GST; dsDNA, one strand shown
# T7 sequence: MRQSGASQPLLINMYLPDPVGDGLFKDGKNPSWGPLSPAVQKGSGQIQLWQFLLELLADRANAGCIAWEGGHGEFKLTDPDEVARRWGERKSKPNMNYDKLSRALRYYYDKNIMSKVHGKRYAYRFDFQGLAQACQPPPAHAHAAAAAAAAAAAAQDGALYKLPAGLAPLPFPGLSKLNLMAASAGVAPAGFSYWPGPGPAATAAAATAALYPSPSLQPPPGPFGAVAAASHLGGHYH
# How it was run: as §1
# [11] = biological target: ETV5 (Homo sapiens, UniProt P41161 1-510); conditions: protein: recombinant; tags: N-terminal GST; dsDNA, one strand shown
# ETV5, sequence (P41161 whole entry): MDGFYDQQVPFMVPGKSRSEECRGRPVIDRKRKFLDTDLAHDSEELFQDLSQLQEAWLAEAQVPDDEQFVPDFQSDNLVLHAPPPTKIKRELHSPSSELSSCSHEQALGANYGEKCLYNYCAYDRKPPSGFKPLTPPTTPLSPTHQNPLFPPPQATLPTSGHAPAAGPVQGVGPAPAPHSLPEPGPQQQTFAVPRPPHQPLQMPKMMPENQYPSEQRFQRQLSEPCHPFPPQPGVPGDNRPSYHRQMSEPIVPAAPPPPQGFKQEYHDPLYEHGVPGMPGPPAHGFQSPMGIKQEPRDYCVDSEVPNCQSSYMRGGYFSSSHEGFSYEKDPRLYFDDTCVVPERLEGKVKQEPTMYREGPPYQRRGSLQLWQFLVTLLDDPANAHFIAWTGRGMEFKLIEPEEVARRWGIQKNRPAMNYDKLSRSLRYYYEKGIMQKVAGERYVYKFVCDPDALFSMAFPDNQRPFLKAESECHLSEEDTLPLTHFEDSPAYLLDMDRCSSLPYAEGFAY
# How it was run: as §1
# [12] = biological target: HSF1 (Homo sapiens, UniProt Q00613 1-529); conditions: protein: recombinant; tags: N-terminal GST; chain copies: 3; dsDNA, one strand shown
# HSF1, sequence (Q00613 whole entry): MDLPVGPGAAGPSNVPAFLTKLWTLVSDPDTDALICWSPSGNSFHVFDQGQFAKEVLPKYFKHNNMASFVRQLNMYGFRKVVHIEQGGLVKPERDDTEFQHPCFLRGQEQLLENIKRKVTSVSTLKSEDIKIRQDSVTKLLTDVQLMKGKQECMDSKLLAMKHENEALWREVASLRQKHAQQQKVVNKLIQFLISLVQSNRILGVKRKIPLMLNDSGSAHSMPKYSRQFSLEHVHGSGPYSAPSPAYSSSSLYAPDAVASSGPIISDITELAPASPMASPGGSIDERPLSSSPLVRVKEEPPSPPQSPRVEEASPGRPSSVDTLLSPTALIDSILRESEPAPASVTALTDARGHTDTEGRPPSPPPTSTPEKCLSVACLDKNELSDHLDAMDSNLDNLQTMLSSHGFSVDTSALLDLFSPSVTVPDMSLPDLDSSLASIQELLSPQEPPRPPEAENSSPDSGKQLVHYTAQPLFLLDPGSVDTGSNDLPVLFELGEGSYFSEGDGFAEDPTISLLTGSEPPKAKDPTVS
# How it was run: as §1
# [13] = biological target: T8, SPIC (Homo sapiens, UniProt Q8N5J4 1-248); conditions: protein: recombinant; tags: N-terminal GST; dsDNA, one strand shown
# T8 sequence: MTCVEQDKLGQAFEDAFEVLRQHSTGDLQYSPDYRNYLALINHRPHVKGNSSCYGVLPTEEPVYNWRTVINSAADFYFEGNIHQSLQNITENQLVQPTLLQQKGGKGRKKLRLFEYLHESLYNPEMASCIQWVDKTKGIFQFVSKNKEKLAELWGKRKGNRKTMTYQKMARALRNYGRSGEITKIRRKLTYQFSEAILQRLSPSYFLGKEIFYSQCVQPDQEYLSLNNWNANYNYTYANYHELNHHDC
# How it was run: as §1
# [14] = biological target: ELF4 (Homo sapiens, UniProt Q99607 1-663); conditions: protein: recombinant; tags: N-terminal GST; dsDNA, one strand shown
# ELF4, sequence (Q99607 whole entry): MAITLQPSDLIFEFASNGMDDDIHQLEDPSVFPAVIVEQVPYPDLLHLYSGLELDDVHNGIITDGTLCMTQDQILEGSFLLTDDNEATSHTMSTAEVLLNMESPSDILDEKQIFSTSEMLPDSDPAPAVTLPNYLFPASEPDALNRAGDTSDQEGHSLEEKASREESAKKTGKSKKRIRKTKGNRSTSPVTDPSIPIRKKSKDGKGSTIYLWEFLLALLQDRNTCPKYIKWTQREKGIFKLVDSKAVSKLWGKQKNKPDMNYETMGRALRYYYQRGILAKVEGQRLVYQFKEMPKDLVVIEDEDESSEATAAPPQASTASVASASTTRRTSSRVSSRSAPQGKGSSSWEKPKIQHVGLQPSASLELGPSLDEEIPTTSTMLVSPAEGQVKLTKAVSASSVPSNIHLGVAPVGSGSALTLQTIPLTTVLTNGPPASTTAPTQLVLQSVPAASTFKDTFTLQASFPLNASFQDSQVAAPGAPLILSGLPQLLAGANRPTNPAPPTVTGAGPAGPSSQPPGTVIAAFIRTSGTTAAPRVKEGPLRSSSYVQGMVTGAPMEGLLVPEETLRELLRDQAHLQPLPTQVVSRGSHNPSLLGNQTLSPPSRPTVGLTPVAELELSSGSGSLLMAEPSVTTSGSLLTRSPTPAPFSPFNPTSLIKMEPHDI
# How it was run: as §1
# [15] = biological target: T9, ELK4 (Homo sapiens, UniProt P28324-2 1-405); conditions: protein: recombinant; tags: N-terminal GST; dsDNA, one strand shown
# T9 sequence: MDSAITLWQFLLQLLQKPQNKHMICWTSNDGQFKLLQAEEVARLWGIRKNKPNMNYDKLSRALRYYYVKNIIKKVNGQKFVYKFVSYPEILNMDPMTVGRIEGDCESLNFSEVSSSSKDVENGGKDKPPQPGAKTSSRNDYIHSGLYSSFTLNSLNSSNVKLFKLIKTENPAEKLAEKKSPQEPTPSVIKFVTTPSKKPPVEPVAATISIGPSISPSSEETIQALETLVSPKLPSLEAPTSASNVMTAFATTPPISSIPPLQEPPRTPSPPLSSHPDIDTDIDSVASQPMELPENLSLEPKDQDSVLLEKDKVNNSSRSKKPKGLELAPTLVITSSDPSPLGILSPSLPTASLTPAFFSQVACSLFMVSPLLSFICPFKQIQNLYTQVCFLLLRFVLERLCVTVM
# How it was run: as §1
# [16] = biological target: T10, ETV2 (Homo sapiens, UniProt O00321 1-342); conditions: protein: recombinant; tags: N-terminal GST; dsDNA, one strand shown
# T10 sequence: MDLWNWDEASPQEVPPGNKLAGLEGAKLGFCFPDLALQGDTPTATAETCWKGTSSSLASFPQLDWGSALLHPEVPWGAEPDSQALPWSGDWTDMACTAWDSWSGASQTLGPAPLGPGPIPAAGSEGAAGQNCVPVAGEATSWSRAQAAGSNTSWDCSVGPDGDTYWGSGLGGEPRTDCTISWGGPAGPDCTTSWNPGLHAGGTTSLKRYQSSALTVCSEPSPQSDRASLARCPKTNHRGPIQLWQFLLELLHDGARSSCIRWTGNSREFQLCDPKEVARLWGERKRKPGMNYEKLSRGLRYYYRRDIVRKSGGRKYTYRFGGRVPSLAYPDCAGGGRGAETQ
# How it was run: as §1
# [17] = biological target: T11, ELF3 (Homo sapiens, UniProt P78545 1-371); conditions: protein: recombinant; tags: N-terminal GST; dsDNA, one strand shown
# T11 sequence: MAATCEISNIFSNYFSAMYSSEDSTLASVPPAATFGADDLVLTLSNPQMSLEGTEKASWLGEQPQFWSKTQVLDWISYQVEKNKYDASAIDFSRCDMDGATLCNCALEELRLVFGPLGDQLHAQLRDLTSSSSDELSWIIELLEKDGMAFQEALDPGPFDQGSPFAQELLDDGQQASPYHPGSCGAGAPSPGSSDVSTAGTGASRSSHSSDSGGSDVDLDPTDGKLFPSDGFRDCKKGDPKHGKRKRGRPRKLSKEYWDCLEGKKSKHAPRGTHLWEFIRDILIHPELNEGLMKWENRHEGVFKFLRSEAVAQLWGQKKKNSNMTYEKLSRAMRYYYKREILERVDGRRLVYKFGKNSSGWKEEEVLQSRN
# How it was run: as §1
# [18] = biological target: CRX (Homo sapiens, UniProt O43186 1-299); conditions: protein: recombinant; tags: N-terminal GST; dsDNA, one strand shown
# CRX, sequence (O43186 whole entry): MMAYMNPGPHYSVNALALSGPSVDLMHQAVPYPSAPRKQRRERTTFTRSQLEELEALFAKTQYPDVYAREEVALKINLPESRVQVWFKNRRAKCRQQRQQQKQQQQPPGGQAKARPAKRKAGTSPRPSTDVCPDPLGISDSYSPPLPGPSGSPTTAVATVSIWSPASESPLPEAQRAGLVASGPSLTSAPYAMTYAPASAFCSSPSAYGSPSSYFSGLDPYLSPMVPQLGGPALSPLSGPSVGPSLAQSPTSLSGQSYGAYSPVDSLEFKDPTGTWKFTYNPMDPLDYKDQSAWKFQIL
# How it was run: as §1
# [19] = biological target: ETV1 (Homo sapiens, UniProt P50549 1-477); conditions: protein: recombinant; tags: N-terminal GST; dsDNA, one strand shown
# ETV1, sequence (P50549 whole entry): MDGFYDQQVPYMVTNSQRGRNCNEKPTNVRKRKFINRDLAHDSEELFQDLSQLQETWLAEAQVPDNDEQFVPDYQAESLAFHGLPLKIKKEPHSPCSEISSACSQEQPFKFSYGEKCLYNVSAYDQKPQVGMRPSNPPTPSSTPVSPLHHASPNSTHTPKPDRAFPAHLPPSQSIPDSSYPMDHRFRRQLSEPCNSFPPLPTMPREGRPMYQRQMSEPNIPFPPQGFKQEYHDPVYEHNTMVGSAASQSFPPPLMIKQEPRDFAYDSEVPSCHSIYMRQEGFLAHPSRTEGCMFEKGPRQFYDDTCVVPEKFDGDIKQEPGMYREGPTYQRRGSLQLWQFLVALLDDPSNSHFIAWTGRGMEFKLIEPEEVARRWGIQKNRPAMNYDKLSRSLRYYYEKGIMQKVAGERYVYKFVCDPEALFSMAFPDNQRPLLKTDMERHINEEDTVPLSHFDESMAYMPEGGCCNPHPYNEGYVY
# How it was run: as §1
sequence,measurement,setting,value
CCTGTT,binding signal,[1],"1.79 fold enrichment (6-mer frequency, TF over GST control)"
same,binding signal,[2],"1.63 fold enrichment (6-mer frequency, TF over GST control)"
same,binding signal,[3],"1.73 fold enrichment (6-mer frequency, TF over GST control)"
same,binding signal,[4],"1.72 fold enrichment (6-mer frequency, TF over GST control)"
same,binding signal,[5],"1.75 fold enrichment (6-mer frequency, TF over GST control)"
same,binding signal,[6],"1.76 fold enrichment (6-mer frequency, TF over GST control)"
same,binding signal,[7],"2 fold enrichment (6-mer frequency, TF over GST control)"
same,binding signal,[8],"1.75 fold enrichment (6-mer frequency, TF over GST control)"
same,binding signal,[9],"1.94 fold enrichment (6-mer frequency, TF over GST control)"
same,binding signal,[10],"1.67 fold enrichment (6-mer frequency, TF over GST control)"
same,binding signal,[11],"1.79 fold enrichment (6-mer frequency, TF over GST control)"
same,binding signal,[12],"1.2 fold enrichment (6-mer frequency, TF over GST control)"
same,binding signal,[13],"1.91 fold enrichment (6-mer frequency, TF over GST control)"
same,binding signal,[14],"1.72 fold enrichment (6-mer frequency, TF over GST control)"
same,binding signal,[15],"1.55 fold enrichment (6-mer frequency, TF over GST control)"
same,binding signal,[16],"1.62 fold enrichment (6-mer frequency, TF over GST control)"
same,binding signal,[17],"1.62 fold enrichment (6-mer frequency, TF over GST control)"
same,binding signal,[18],"1.21 fold enrichment (6-mer frequency, TF over GST control)"
same,binding signal,[19],"1.69 fold enrichment (6-mer frequency, TF over GST control)"

# — paper PMC7862700, “An all-to-all approach to the identification of sequence-specific readers for epigenetic DNA modifications on cytosine”
